Assay outcomes: PubChem BioAssay, National Center for Advancing Translational Sciences (NCATS)
Most compounds without a hit are left out; they make up all but 7.3% or so of the library.
FLuc modulator: counter-screen for miR-21 project: firefly luciferase inhibitors or activators. P08659. purified FLuc, Km substrates, luminescence inhibition. Potency, µM (series often up to 57.5 µM), for the others: at the top dose activity change, negative = inhibition, most hits filed as inhibitors. hit rate 6.9% among 360,000. AID 588342;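 further: plate controls were vehicle for no effect and reference inhibitor for full effect; nearly all actives have a fitted effect of over 55% in size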
Target sequence (P08659 whole entry, looked up): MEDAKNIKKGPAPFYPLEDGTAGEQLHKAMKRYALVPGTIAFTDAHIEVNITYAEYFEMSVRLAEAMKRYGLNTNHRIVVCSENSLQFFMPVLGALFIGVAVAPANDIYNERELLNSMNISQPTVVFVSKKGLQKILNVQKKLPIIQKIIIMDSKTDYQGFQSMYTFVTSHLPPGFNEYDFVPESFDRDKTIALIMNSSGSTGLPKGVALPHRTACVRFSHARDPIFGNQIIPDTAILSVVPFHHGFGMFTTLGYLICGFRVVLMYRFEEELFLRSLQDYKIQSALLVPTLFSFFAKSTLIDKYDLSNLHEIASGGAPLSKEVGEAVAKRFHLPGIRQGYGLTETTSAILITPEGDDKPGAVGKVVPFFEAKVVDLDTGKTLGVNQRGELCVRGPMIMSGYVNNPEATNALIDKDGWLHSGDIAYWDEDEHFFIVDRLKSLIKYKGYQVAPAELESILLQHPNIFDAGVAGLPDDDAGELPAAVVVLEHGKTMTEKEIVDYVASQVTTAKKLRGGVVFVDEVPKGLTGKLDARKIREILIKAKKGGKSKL
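Purified P. pyralis luciferase (10nM final) with 10uM D-luciferin and 10uM ATP (Km levels) in 50mM Tris acetate pH 7.5, 10mM Mg acetate, 0.01% Tween-20, 0.05% BSA; qHTS 6-point titration, ~60 µM downward; luminescence read.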
KinaseGlo FLuc: blocks Kinase-Glo luciferase, a counter-screen artifact; Q27757; Kinase-Glo luciferase, ATP luminescence, 8 min; Potency, µM (doses to about 38.3 µM), inactives show top-dose activity change, negative = inhibition, actives largely listed as inhibitors; hit rate 0.28% among 200,000; further: on the % scale 0 is the no-effect control and ±100 the full control effect; nearly all actives have a fitted effect of over 60% in size
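Inhibition of Kinase-Glo luciferase light generation was assessed at 10 uM ATP in pH 7.2 imidazole buffer, with luminescence measured after eight minutes at ambient temperature.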
SMN2 splice enh: enhancers of SMN2 splice variant expression | HEK293 SMN2-luciferase splicing reporter, luminescence, 30-36 h | AID 1458 | hit rate 2.8% among 210,000 | Potency, µM (highest dose often 46.1 µM), without a hit: at the top dose activity change, positive = activation, most hits filed as activators; further: % of control where 0% means no effect; nearly all actives have a fitted effect of over 55% in size
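HEK293 cells carry an SMN2 […]–luciferase reporter in which exon 7 inclusion puts luciferase in frame. Cells were plated 10-12 h before compound addition, then incubated 30-36 h at 37C. ONE-Glo luminescence was read; sodium butyrate at 4.5 mM final served as control.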
NPC1 promoter act: activators of NPC1 promoter | Huh7 NPC1 promoter luciferase reporter, 24 h | Potency, µM (series often up to 9.22 µM), for the others: at the top dose activation, hits mostly activators | hit rate 2.4% among 320,000 | AID 485313; further: % of control where 0% means no effect; nearly all actives have a fitted effect of over 60% in size
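Compounds in DMSO were transferred onto Huh7 NPC1-luciferase reporter cells pre-incubated 2 h; after 24 h at 37 °C, Amplite reagent was dispensed and luminescence recorded 10 min later.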
Rab9 prom act: Rab9 promoter activation | Huh7 Rab9 promoter-luciferase reporter, luminescence, 24 h | Potency, µM (doses to about 9.22 µM), for inactives: at the top dose activation, negative = inhibition, hits mostly activators | hit rate 2.8% among 320,000 | AID 485297; further: % of control where 0% means no effect; nearly all actives have a fitted effect of over 60% in size
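Measured in stably transfected Huh7 cells bearing a Rab9 promoter–luciferase construct: 24 h compound treatment at 37 °C, followed by luminescence detection.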
An asterisk follows results filed as active; ? = inconclusive; . = no result given; [ ] = remark or other dose. The call rests on the fitted dose curve; in most records, active means well fitted curve in the direction sought with a large enough effect; inconclusive means small, poorly fitted or top-dose-only effect, or another doubt; inactive means no such curve, though single readings can be large; an effect the other way counts as inactive or inconclusive. Potency means the concentration at half of the fitted maximal effect.

SMILES	FLuc modulator	KinaseGlo FLuc	SMN2 splice enh	NPC1 promoter act	Rab9 prom act
CC(=O)Nc1ccc(NC(=O)c2cc(C)nn2-c2ccccc2)cc1	-1.5%	5.2%	0.9%	1.9%	0.5%
O=C(CNC(=O)c1ccc(Br)o1)Nc1ccc(N2CCCCCC2)cc1	?	.	.	-4.2%	-1.3%
O=[N+]([O-])c1ccc(Sc2cccc[n+]2[O-])c2nonc12	4.78µM*	.	.	-37.8%	-47.6%
CCOc1cccc(C2c3c(oc4ccc(F)cc4c3=O)C(=O)N2CCOC)c1 (configuration not stated)	1.7%	.	-2.5%	.	.
CC1=C(C(=O)NCc2ccc(Cl)cc2)C2(CCCCCC2)OC1=O	-4.3%	.	.	.	.
CCc1ccc(-c2cc(C(=O)N/N=C/c3ccccn3)[nH]n2)cc1	7.57µM*	0.5%	-33.1%	7.6%	12.2%
O=C(Nc1nc2ccccc2[nH]1)c1cccc(F)c1	3.01µM*	.	.	?	?
CC1CCN(c2ccc(-c3cccc(NS(=O)(=O)c4cccs4)c3)nn2)CC1	0.477µM*	.	.	.	.
COc1ccc(/C=C2\OC(=O)c3c(OC)cccc32)cc1OC	1.07µM*	-10.3%	?	2.82µM*	2.82µM*
COc1ccc(C)cc1S(=O)(=O)Nc1cccc(-c2ccc(N3CCCCCC3)nn2)c1	9.53µM*	.	.	-0.3%	3.1%
Cc1nn(-c2ccc(N3CCCC3)nn2)c(C)c1CCC(=O)Nc1ccc(F)cc1F	-13.9%	.	.	.	.
O=C1c2ccccc2C(=O)N1Cc1cc(-c2ccccc2)no1	-12.2%	4.0%	-76.9%	0.3%	-7.0%
COc1ccc(Oc2nc3c(C)cccn3c(=O)c2/C=C(\C#N)c2nc3ccccc3[nH]2)cc1	-5.3%	.	3.2%	.	.
CC(C)NC(=O)c1onc(CSc2cccc3ccccc23)c1C(=O)O	26.9µM*	-1.3%	-1.8%	1.0%	-4.9%
CCCCSc1nnc(-c2c[nH]c3ccccc23)n1C	15.1µM*	-3.9%	-8.9%	?	?
Cc1cccc(NC(=O)c2cc(-c3cc(C)cc(C)c3O)n[nH]2)c1	?	.	.	13.0%	14.8%
CCOc1ccc(-c2cc3c(=O)n(CC(=O)NCc4ccc(F)cc4)ccn3n2)cc1	-3.4%	.	.	.	.
Cc1cc(C)cc(NC(=O)Nc2cccnc2)c1	?	.	.	2.5%	2.5%
Cc1cccc(-n2nnc(C(=O)Nc3ccc(F)cc3)c2N)c1	6.01µM*	-3.0%	10µM*	1.58µM*	2.82µM*
COc1cccc(-c2nc3ccc([N+](=O)[O-])cc3o2)c1	1.51µM*	?	15.8µM*	?	2.24µM*
c1ccc(-c2noc(CN3CCN(c4ccccc4)CC3)n2)cc1	0.5%	2.1%	-21.3%	0.5%	-7.3%
Cc1ccc2nc(CCc3ccc(N)cc3)[nH]c2c1	15.1µM*	.	.	2.82µM*	3.16µM*
CCOC(=O)c1cn2nc(N3CCCC3)ccc2n1	2.13µM*	.	.	0.501µM*	0.316µM*
CN(C)S(=O)(=O)c1cccc(N=C2SCCN2Cc2ccccc2)c1	-10.0%	.	.	-3.2%	-8.0%
Oc1ccc(Cl)cc1C1=NNC(c2cccs2)C1 (configuration not stated)	?	.	.	-5.0%	7.5%
SMILES	FLuc modulator	KinaseGlo FLuc	SMN2 splice enh	NPC1 promoter act	Rab9 prom act
O=C(CSc1ncn[nH]1)c1ccc2c(c1)OCCO2	?	-1.5%	3.2%	11.9%	-0.9%[1.84 µM]
Cc1oc(C(=O)Nc2ccc(O)cc2)cc1COc1ccccc1	?	1.9%	?	0.0%	-8.9%
COc1ccc(Cl)cc1NS(=O)(=O)c1c(C)nc2scc(C)n2c1=O	5.7%	.	9.4%	.	.
N#C/C(=N\Nc1ccc(F)cc1)C(=N)N1CCCCC1	3.01µM*	-12.7%	.	0.562µM*	0.631µM*
COc1ccc2nc(NC(=O)c3ccc([N+](=O)[O-])o3)sc2c1	2.13µM*	.	.	?	2.82µM*
Cc1cccc2c1-c1sc(C(=O)N(C)c3cccc(Cl)c3)cc1CO2	-12.3%	.	-15.9%	.	.
CC(C)Cn1c(=O)c2sccc2n2c(CCCC(=O)NC3CCCCC3)nnc12	-2.4%	.	.	.	.
c1ccc(CCc2nc(-c3ccccc3)no2)cc1	12µM*	-4.6%	28.1%	?	?
COc1ccc2oc3ccc(OC)cc3c(=O)c2c1	3.01µM*	-9.1%	?	3.16µM*	2.82µM*
O=C(COc1ccc(Br)cc1)N1CCc2ccccc2C1	?	-2.0%	-3.6%	0.7%	-2.9%
CCOc1ncccc1C(=O)OCc1ccc(C(=O)OC)cc1	?	-5.7%	14.1µM*	9.9%	-14.9%
Cc1ccc(-n2c(=O)[nH]c3sc4c(c3c2=O)CCNC4)cc1C	2.3%	.	-12.1%	.	.
COc1cc(OC)cc(-c2ncc3ccccn23)c1	16.9µM*	-7.2%	-6.0%	0.9%	3.9%
CCOC(=O)c1c(C)n(-c2ccc(C)cc2)c2c(C(C(C)=O)C(=O)O)c(Br)c(O)c(O)c12 (configuration not stated)	-3.3%	-4.0%	?	5.2%	1.8%
Cc1cccc(Nc2ncccc2C(=O)O)c1C	21.3µM*	.	.	9.8%	2.1%
COc1ccc(OCCC(=O)NC2=NCCS2)cc1	-8.9%	0.2%	?	-0.4%	-1.2%
O=c1[nH]c2ccccc2nc1/C=C/c1ccc(F)cc1	2.39µM*	.	.	3.16µM*	3.98µM*
CCN(CC)C(=O)c1cc(-c2ccccc2OC)on1	16.9µM*	-9.3%	12.2%	?	?
Fc1ccc(Nc2nc3ccccc3s2)cc1	7.57µM*	-0.5%	12.6µM*	?	2.51µM*
COc1cccc(NC(=O)Cn2c(=O)n(-c3ccc(Cl)cc3)c(=O)c3oc4ccccc4c32)c1	-15.4%	.	.	.	.
CC1=C(C(=O)Nc2ccccc2)C(c2cccc(Cl)c2)n2nc(SCC(=O)c3ccc(C)cc3)nc2N1 (configuration not stated)	-5.4%	.	.	.	.
